From the antibiotic and cytotoxicity screens of Wong et al. (2023) come the findings set out here.

The structures appear in SMILES notation. Among all 39,000 compounds or so, about 3,300 (8.5%) were called active. Many of the other results were omitted from the sample, so actives are more common in it than they were.

In this assay the test system is HepG2. Put plainly: cytotoxicity call (relative viability < 0.9). The settings on record: 10 µM.
For `C[C@@H]1CN([C@@H](C)CO)C(=O)CCCn2nncc2CO[C@H]1CN(C)C(=O)C1CC1`, the cytotoxicity call was “inactive”.

In the case of `C[C@@H]1CCCCO[C@H](CN(C)Cc2ccc(C(=O)O)cc2)[C@@H](C)CN([C@@H](C)CO)C(=O)c2cc(NC(=O)c3ccccc3)ccc2O1`, the cytotoxicity call is “inactive”.

On to `CS(=O)(=O)N1CCCn2c(nc(CNC(=O)CC3CC3)cc2=O)C1`, for which the cytotoxicity call was “inactive”.

Consider `COc1ccc(S(=O)(=O)N(C)C[C@@H]2Oc3ccc(NS(=O)(=O)c4c(C)noc4C)cc3C(=O)N([C@H](C)CO)C[C@@H]2C)cc1`, for which the cytotoxicity call was “active”.

With `C[C@@H]1CCCCO[C@@H](CN(C)S(=O)(=O)c2ccc(Cl)cc2)[C@@H](C)CN([C@H](C)CO)C(=O)c2cc(NC(=O)CCC(F)(F)F)ccc2O1`, the cytotoxicity call was “inactive”.

In the case of `C[C@@H]1CCCCO[C@@H](CN(C)Cc2ccccc2)[C@@H](C)CN([C@@H](C)CO)C(=O)c2cc(NC(=O)NC3CCCCC3)ccc2O1`, the cytotoxicity call is “active”.

Turning to `C[C@@H]1CN([C@H](C)CO)C(=O)c2cccc(NS(=O)(=O)c3ccc(F)cc3)c2O[C@@H]1CN(C)Cc1ccc(Cl)c(Cl)c1`, the cytotoxicity call is “inactive”.

Take `C[C@@H]1CN([C@@H](C)CO)C(=O)c2cc(NS(=O)(=O)c3ccc(F)cc3)ccc2O[C@@H]1CN(C)S(=O)(=O)c1cccs1`: the cytotoxicity call is “inactive”.

Regarding `CC(C)NC(=O)N(C)C[C@@H]1Oc2c(NC(=O)NC3CCCCC3)cccc2C(=O)N([C@H](C)CO)C[C@H]1C`, the cytotoxicity call is “inactive”.

As to `Nc1cc(=O)nc(C(F)(F)F)[nH]1`, the cytotoxicity call is “inactive”.

In the case of `Cc1noc(C)c1S(=O)(=O)Nc1ccc2c(c1)CC(=O)N([C@H](C)CO)C[C@@H](C)[C@H](CN(C)S(=O)(=O)c1ccc(Cl)cc1)O2`, the cytotoxicity call is “inactive”.

Turning to `C[C@H](CO)N1C[C@H](C)[C@@H](CN(C)C(=O)c2cnccn2)Oc2ncc(-c3cccc(C#N)c3)cc2C1=O`, the cytotoxicity call is “inactive”.

`C[C@@H]1CN([C@H](C)CO)C(=O)c2cc(NS(=O)(=O)c3ccccc3)ccc2O[C@@H](C)CCCCO[C@H]1CN(C)Cc1ccc(C(F)(F)F)cc1`: the cytotoxicity call was “active”.

Turning to `CCC(=O)Nc1ccc2c(c1)OC[C@@H](C)N(C(=O)CN1CCOCC1)C[C@@H](C)[C@H](OC)CN(C)C2=O`, the cytotoxicity call is “inactive”.

Regarding `C[n+]1ccc(CCCO)cc1`, the cytotoxicity call is “inactive”.

For `Cc1noc(C)c1NC(=O)Nc1ccc2c(c1)C(=O)N([C@@H](C)CO)C[C@H](C)[C@H](CN(C)S(=O)(=O)c1ccc(F)cc1)OCCCC[C@H](C)O2`, the cytotoxicity call is “inactive”.

Regarding `OCc1cc(O)c2c(O)c3c(O)cccc3c(O[C@@H]3O[C@H](CO)[C@H](O)[C@@H](O)[C@H]3O)c2c1`, the cytotoxicity call was “inactive”.

As to `COCC(=O)N(C)C[C@@H]1Oc2cc(-c3ccc(C#N)cc3)ccc2S(=O)(=O)N([C@H](C)CO)C[C@@H]1C`, the cytotoxicity call was “inactive”.

In the case of `CC(=O)N(C[C@@H](O)CO)c1c(I)c(C(=O)NC[C@@H](O)CO)c(I)c(C(=O)NC[C@@H](O)CO)c1I`, the cytotoxicity call is “inactive”.

On to `C[C@@H]1CN([C@H](C)CO)C(=O)c2cccc(NS(=O)(=O)c3ccc(Cl)cc3)c2O[C@H]1CN(C)Cc1ccc(Cl)c(Cl)c1`, for which the cytotoxicity call is “inactive”.

`COc1ccc(CN(C)C[C@@H]2OCCCC[C@H](C)Oc3ccc(NC(=O)Nc4ccc(F)cc4)cc3C(=O)N([C@H](C)CO)C[C@@H]2C)cc1`: the cytotoxicity call was “active”.

Regarding `N=C(NO)C(=O)Nc1ccccc1`, the cytotoxicity call is “inactive”.

As to `C[C@@H]1CN([C@H](C)CO)C(=O)Cc2cc(NC(=O)Nc3ccc(F)cc3)ccc2O[C@@H]1CN(C)Cc1ccc(Cl)c(Cl)c1`, the cytotoxicity call is “active”.

Take `COCC(=O)Nc1ccc2c(c1)C(=O)N(C)[C@H]1CC[C@@H](CC(=O)NCc3ccc(OC)cc3)O[C@@H]1CO2`: the cytotoxicity call is “inactive”.

`C[C@@H]1CN([C@@H](C)CO)C(=O)Cc2cc(NC(=O)Cc3ccccc3)ccc2O[C@@H]1CN(C)Cc1ccc(Oc2ccccc2)cc1`: the cytotoxicity call was “active”.

For `O=C(C[C@H]1CC[C@@H]2[C@H](COC[C@H](O)CN2Cc2cccc(C(F)(F)F)c2)O1)NCCc1ccncc1`, the cytotoxicity call was “inactive”.

Consider `Cc1noc(C)c1S(=O)(=O)N(C)C[C@@H]1OCCCC[C@@H](C)Oc2ccc(NC(=O)Nc3cccc4ccccc34)cc2C(=O)N([C@@H](C)CO)C[C@H]1C`, for which the cytotoxicity call was “inactive”.

Regarding `COCCOC(=O)N1C(=O)[C@@]2(c3ccccc31)[C@H](C(=O)N1CCc3cc(OC)c(OC)cc3C1)[C@H]1C(=O)O[C@H](c3ccccc3)[C@H](c3ccccc3)N1[C@@H]2c1ccc(O)cc1`, the cytotoxicity call is “inactive”.

On to `CC(C)NC(=O)Nc1ccc2c(c1)CC(=O)N([C@@H](C)CO)C[C@H](C)[C@H](CN(C)Cc1ccc(Oc3ccccc3)cc1)O2`, for which the cytotoxicity call was “inactive”.

`C[C@@H]1CCCCO[C@H](CN(C)C(=O)Nc2cccc3ccccc23)[C@@H](C)CN([C@H](C)CO)C(=O)c2cc(NC(=O)C3CCCCC3)ccc2O1`: the cytotoxicity call was “inactive”.

Consider `C[C@@H]1CCCCO[C@@H](CN(C)Cc2ccc3c(c2)OCO3)[C@@H](C)CN([C@H](C)CO)C(=O)c2cc(NS(=O)(=O)c3ccc(F)cc3)ccc2O1`, for which the cytotoxicity call was “active”.

Turning to `C[C@@H]1CN([C@H](C)CO)C(=O)Cc2cc(NC(=O)Nc3ccc(C(F)(F)F)cc3)ccc2O[C@@H]1CN(C)Cc1ccccc1`, the cytotoxicity call was “active”.

With `C=CCN1C(=O)[C@@]2(O[C@@H](CCO)[C@H]([Si](C)(C)F)[C@H]2C)c2cc(N3C(=O)c4cccc5cccc3c45)ccc21`, the cytotoxicity call is “inactive”.

For the molecule `C[C@@H]1CN([C@H](C)CO)C(=O)c2cc(C#Cc3cccnc3)cnc2O[C@@H]1CN(C)S(=O)(=O)c1ccccc1F`, the cytotoxicity call was “inactive”.

Regarding `Cc1ccc(S(=O)(=O)N(C)C[C@@H]2OCCCC[C@@H](C)Oc3ccc(NC(=O)NC4CCCCC4)cc3C(=O)N([C@@H](C)CO)C[C@@H]2C)cc1`, the cytotoxicity call was “inactive”.

As for `C[C@@H]1CN([C@@H](C)CO)C(=O)Cc2cc(NC(=O)CCCCCC(=O)Nc3ccccc3N)ccc2O[C@@H]1CN(C)Cc1ccccc1`, the cytotoxicity call was “inactive”.

`C[C@@H]1CCCCO[C@H](CN(C)CC2CCCCC2)[C@H](C)CN([C@@H](C)CO)C(=O)c2cc(NS(=O)(=O)c3ccc(F)cc3)ccc2O1`: the cytotoxicity call was “inactive”.

Take `C[C@@H]1CN([C@H](C)CO)C(=O)c2cc(NS(=O)(=O)c3ccc(Cl)cc3)ccc2O[C@@H](C)CCCCO[C@@H]1CN(C)C(=O)NC1CCCCC1`: the cytotoxicity call is “active”.

Turning to `CC(C)NC(=O)N(C)C[C@@H]1Oc2ccc(NC(=O)CCN3CCOCC3)cc2C(=O)N([C@@H](C)CO)C[C@@H]1C`, the cytotoxicity call was “inactive”.

`COc1ccc(NC(=O)N(C)C[C@H]2Oc3ccc(NS(=O)(=O)c4cn(C)cn4)cc3CC(=O)N([C@@H](C)CO)C[C@@H]2C)cc1`: the cytotoxicity call was “inactive”.

Regarding `CN(C)CCCCNC(=O)[C@H]1C[C@H]2C(=O)NCC(=O)N2[C@H]1c1cccc(OCCO)c1`, the cytotoxicity call was “inactive”.

Turning to `C[C@H](CO)N1C[C@H](C)[C@@H](CN(C)Cc2cccc(F)c2)OCc2ccccc2-c2c(n(C)c3ccccc23)C1=O`, the cytotoxicity call is “inactive”.

On to `COc1ccc(S(=O)(=O)N(C)C[C@H]2OCc3cnnn3CCCC(=O)N([C@H](C)CO)C[C@H]2C)cc1`, for which the cytotoxicity call was “inactive”.

As to `C[C@@H]1CN([C@@H](C)CO)C(=O)c2cc(NS(=O)(=O)c3cccs3)ccc2O[C@@H](C)CCCCO[C@@H]1CN(C)C(=O)NC1CCCCC1`, the cytotoxicity call is “inactive”.

Regarding `C[C@H](CO)N1C[C@H](C)[C@@H](CN(C)Cc2ccc(C(F)(F)F)cc2)OCCCC[C@H](C)Oc2ccc(NC(=O)Nc3ccc(C(F)(F)F)cc3)cc2C1=O`, the cytotoxicity call is “inactive”.

In the case of `C[C@@H]1CCCCO[C@H](CN(C)Cc2ccc3c(c2)OCO3)[C@H](C)CN([C@H](C)CO)C(=O)c2cc(NC(=O)Nc3ccc(C(F)(F)F)cc3)ccc2O1`, the cytotoxicity call is “active”.

With `Cc1cc(O)c(C(=O)/C=C/N(C)C)c(=O)o1`, the cytotoxicity call is “inactive”.

In the case of `O=C1c2cccc(O)c2C(=O)c2c(O)cccc21`, the cytotoxicity call was “active”.

As for `COc1ccc(S(=O)(=O)Nc2ccc3c(c2)C(=O)N([C@@H](C)CO)C[C@@H](C)[C@@H](CN(C)S(=O)(=O)c2ccc(Cl)cc2)OCCCC[C@@H](C)O3)cc1`, the cytotoxicity call is “inactive”.

As for `CCC(C)(C)C(=O)C(=O)N1CCCC[C@H]1C(=O)O[C@@H](CCc1ccc(OC)c(OC)c1)c1cccc(OCC(=O)NCCc2ccc(O)cc2)c1`, the cytotoxicity call was “inactive”.

For the molecule `Cc1ccc(S(=O)(=O)Nc2ccc3c(c2)CC(=O)N([C@@H](C)CO)C[C@H](C)[C@@H](CN(C)Cc2ccncc2)O3)cc1`, the cytotoxicity call was “inactive”.

Consider `CC(C)NC(=O)Nc1ccc2c(c1)CC(=O)N([C@@H](C)CO)C[C@@H](C)[C@@H](CN(C)S(=O)(=O)c1cccs1)O2`, for which the cytotoxicity call is “active”.

Regarding `C[C@@H]1CN([C@H](C)CO)S(=O)(=O)c2ccc(C#Cc3ccc(F)cc3)cc2O[C@H]1CN(C)S(C)(=O)=O`, the cytotoxicity call is “inactive”.

For `Cc1ccc(C(=O)N(CCCN)[C@@H](c2nc3cc(Cl)ccc3c(=O)n2Cc2ccccc2)C(C)C)cc1`, the cytotoxicity call is “active”.

Regarding `COc1ccccc1S(=O)(=O)N(C)C[C@H]1OCc2cn(nn2)CCCC(=O)N([C@H](C)CO)C[C@@H]1C`, the cytotoxicity call is “inactive”.
